The full list was thinned out, with the strongest signals kept by preference.
Key:
Assay in all cases: glycan array binding signal (z-score within array); higher = stronger binding
Conditions in all cases: glycan notation: IUPAC condensed, linker removed
[1] = biological target: Ara(a1-5)Ara(a1-5)Ara(a1-5)Ara(a1-5)Ara(a1-5)Ara
How it was run: (§1)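 Negative Z-scores can be read as non-binding. The Z-score is calculated within each array and then averaged across arrays of one protein sequence at different concentrations or buffers and across linkers. Arrays, 3228 in all, were curated from the Consortium for Functional Glycomics database and kept only where the protein sequence was available.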

[2] = biological target: Fuc(a1-2)Gal(b1-3)GlcNAc(b1-3)Gal(b1-4)Glc
How it was run: as §1

[3] = biological target: Gal(b1-3)GlcNAc(b1-3)[Gal(b1-4)GlcNAc(b1-6)]Gal(b1-4)Glc
How it was run: as §1

[4] = biological target: Gal(b1-4)GlcNAc(b1-3)[Gal(b1-4)GlcNAc(b1-6)]Gal(b1-4)GlcNAc(b1-3)[Gal(b1-4)GlcNAc(b1-6)]Gal(b1-4)GlcNAc(b1-3)[Gal(b1-4)GlcNAc(b1-6)]Gal(b1-4)GlcNAc(b1-3)[Gal(b1-4)GlcNAc(b1-6)]Gal(b1-4)GlcNAc(b1-3)Gal(b1-4)Glc
How it was run: as §1

[5] = biological target: Gal3S(b1-3)[Fuc(a1-4)]GlcNAc(b1-3)Gal(b1-4)Glc
How it was run: as §1

[6] = biological target: Gal3S(b1-4)GlcNAc(b1-3)Gal
How it was run: as §1

[7] = biological target: Glc(a1-2)Glc(a1-3)Glc(a1-3)Man(a1-2)Man(a1-2)Man(a1-3)[Man(a1-3)[Man(a1-6)]Man(a1-6)]Man(b1-4)GlcNAc
How it was run: as §1

[8] = biological target: Glc(a1-3)Glc
How it was run: as §1

[9] = biological target: Glc(a1-3)Glc(a1-3)Man(a1-2)Man(a1-2)Man(a1-3)[Man(a1-3)[Man(a1-6)]Man(a1-6)]Man(b1-4)GlcNAc
How it was run: as §1

[10] = biological target: Glc(a1-3)Man(a1-2)Man(a1-2)Man(a1-3)[Man(a1-2)Man(a1-3)[Man(a1-2)Man(a1-6)]Man(a1-6)]Man(b1-4)GlcNAc(b1-4)GlcNAc
How it was run: as §1

[11] = biological target: Glc(a1-6)Glc
How it was run: as §1

[12] = biological target: Glc(a1-6)Glc(a1-6)Glc(a1-6)Glc
How it was run: as §1

[13] = biological target: Glc(a1-6)Glc(a1-6)Glc(a1-6)Glc(a1-6)Glc
How it was run: as §1

[14] = biological target: Glc(a1-6)Glc(a1-6)Glc(a1-6)Glc(a1-6)Glc(a1-6)Glc
How it was run: as §1

[15] = biological target: Glc(b1-4)Glc(b1-4)Glc(b1-4)Glc(b1-4)Glc(b1-4)Glc
How it was run: as §1

[16] = biological target: GlcA3S(b1-3)Gal
How it was run: as §1

[17] = biological target: GlcNAc(b1-3)[GlcNAc(b1-6)]Gal(b1-4)GlcNAc(b1-3)[GlcNAc(b1-6)]Gal(b1-4)GlcNAc(b1-3)Gal(b1-4)Glc
How it was run: as §1

[18] = biological target: HexA(a1-3)GalNAc6S(b1-4)GlcA(b1-3)GalNAc6S
How it was run: as §1

[19] = biological target: Man(a1-2)Man
How it was run: as §1

[20] = biological target: Man(a1-3)[Man(a1-6)]Man(b1-4)GlcNAc(b1-4)GlcNAc
How it was run: as §1

[21] = biological target: Man(b1-4)GlcNAc
How it was run: as §1

[22] = biological target: Man6P(a1-3)Man(a1-3)Man(a1-3)Man(a1-2)Man
How it was run: as §1

[23] = biological target: Neu5Ac(a2-3)Gal(b1-3)GalNAc(b1-4)[Neu5Ac(a2-3)]Gal(b1-4)Glc
How it was run: as §1

[24] = biological target: Neu5Ac(a2-3)Gal(b1-3)[Fuc(a1-4)]GlcNAc
How it was run: as §1

[25] = biological target: Neu5Ac(a2-3)Gal(b1-3)[Fuc(a1-4)]GlcNAc(b1-3)Gal(b1-4)Glc
How it was run: as §1

[26] = biological target: Neu5Ac(a2-8)Neu5Ac
How it was run: as §1

[27] = biological target: Neu5Ac9Ac(a2-6)Gal(b1-4)GlcNAc
How it was run: as §1

[28] = biological target: 3dGal(b1-3)[Fuc(a1-4)]Glc
How it was run: as §1

[29] = biological target: Ara(a1-5)Ara(a1-5)Ara(a1-5)Ara(a1-5)Ara(a1-5)Ara(a1-5)Ara
How it was run: as §1

[30] = biological target: Fuc(a1-6)GlcNAc
How it was run: as §1

[31] = biological target: Gal(b1-3)GalNAc(b1-4)[Neu5Ac(a2-3)]Gal(b1-4)Glc
How it was run: as §1

[32] = biological target: Gal(b1-3)GlcNAc
How it was run: as §1

[33] = biological target: Gal(b1-3)GlcNAc(b1-3)[Fuc(a1-3)[Gal(b1-4)]GlcNAc(b1-6)]Gal(b1-4)]GlcNAc(b1-6)[Gal(b1-4)]GlcNAc(b1-3)]Gal(b1-4)Glc
How it was run: as §1

[34] = biological target: Gal3S(b1-4)GlcNAc
How it was run: as §1

[35] = biological target: Glc(a1-2)Glc(a1-2)Glc
How it was run: as §1

[36] = biological target: Glc(a1-4)Glc(a1-6)Glc
How it was run: as §1

[37] = biological target: Glc(a1-6)Glc(a1-6)Glc
How it was run: as §1

[38] = biological target: Glc(b1-3)Glc(b1-3)Glc(b1-3)Glc(b1-3)Glc(b1-3)Glc(b1-3)Glc(b1-3)Glc(b1-3)Glc(b1-3)Glc(b1-3)Glc
How it was run: as §1

[39] = biological target: Glc(b1-3)Glc(b1-3)Glc(b1-3)Glc(b1-3)Glc(b1-3)Glc(b1-3)Glc(b1-3)Glc(b1-3)Glc(b1-3)Glc(b1-3)Glc(b1-3)Glc
How it was run: as §1

[40] = biological target: Glc(b1-3)Glc(b1-3)Glc(b1-3)Glc(b1-3)Glc(b1-3)Glc(b1-3)Glc(b1-3)Glc(b1-3)Glc(b1-3)Glc(b1-3)Glc(b1-3)Glc(b1-3)Glc
How it was run: as §1

[41] = biological target: Glc(b1-3)Glc(b1-4)Glc
How it was run: as §1

[42] = biological target: Glc(b1-3)Glc(b1-4)Glc(b1-4)Glc
How it was run: as §1

[43] = biological target: Glc(b1-4)Glc(b1-4)Glc(b1-4)Glc(b1-4)Glc(b1-4)Glc(b1-4)Glc(b1-4)Glc(b1-4)Glc(b1-4)Glc(b1-4)Glc
How it was run: as §1

[44] = biological target: GlcA(b1-3)Gal
How it was run: as §1

[45] = biological target: GlcA3S(b1-3)Gal(b1-4)GlcNAc(b1-3)Gal(b1-4)Glc
How it was run: as §1

[46] = biological target: GlcNAc(b1-3)Gal(b1-4)Glc
How it was run: as §1

[47] = biological target: Man(a1-2)Man(a1-2)Man(a1-3)[Man(a1-2)Man(a1-6)[Man(a1-3)]Man(a1-6)]Man(b1-4)GlcNAc(b1-4)GlcNAc
How it was run: as §1

[48] = biological target: Man(b1-4)Man(b1-4)Man(b1-4)Man(b1-4)Man
How it was run: as §1

[49] = biological target: Neu(a2-3)Gal(b1-4)[Fuc(a1-3)]GlcNAc(b1-3)Gal(b1-4)Glc
How it was run: as §1

[50] = biological target: Neu5Ac(a2-3)Gal(b1-3)GlcNAc(b1-3)Gal(b1-4)Glc
How it was run: as §1

[51] = biological target: Neu5Ac(a2-3)Gal(b1-3)[Neu5Ac(a2-6)]GalNAc
How it was run: as §1

[52] = biological target: Neu5Ac(a2-3)Gal(b1-4)GlcNAc6S(b1-3)Gal6S(b1-3)GlcNAc6S
How it was run: as §1

[53] = biological target: Neu5Ac(a2-3)Gal(b1-4)[Fuc(a1-3)]GlcNAc(b1-3)Gal
How it was run: as §1

[54] = biological target: Neu5Ac(a2-6)Gal(b1-4)GlcNAc(b1-2)Man(a1-3)[Neu5Ac(a2-6)Gal(b1-4)GlcNAc(b1-2)Man(a1-6)]Man(b1-4)GlcNAc(b1-4)GlcNAc
How it was run: as §1

[55] = biological target: Neu5Ac(a2-6)Gal(b1-4)GlcNAc(b1-3)[Neu5Ac(a2-6)Gal(b1-4)GlcNAc(b1-6)]Gal(b1-4)Glc
How it was run: as §1

B1: Malectin (Xenopus laevis), Q6INX3 (protein)
chain: SGLADKVIWAVNAGGESHVDVHGIHYRKDPLEGRVGRASDYGMKLPILRSNPEDQVLYQTERYNEDSFGYDIPIKEEGEYVLVLKFAEVYFAQSQQKVFDVRVNGHTVVKDLDIFDRVGHSTAHDEIIPISIKKGKLSVQGEVSTFTGKLSVEFVKGYYDNPKVCALFIMKGTADDVPMLQPHPGLE
glycan array binding signal (z-score) [1]: -0.069 | glycan array binding signal (z-score) [2]: -0.068 | glycan array binding signal (z-score) [3]: -0.075 | glycan array binding signal (z-score) [4]: -0.066 | glycan array binding signal (z-score) [5]: -0.076 | glycan array binding signal (z-score) [6]: -0.076 | glycan array binding signal (z-score) [7]: 0.052 | glycan array binding signal (z-score) [8]: 0.041 | glycan array binding signal (z-score) [9]: 8.46 | glycan array binding signal (z-score) [10]: -0.171 | glycan array binding signal (z-score) [11]: -0.214 | glycan array binding signal (z-score) [12]: 0.133 | glycan array binding signal (z-score) [13]: 0.876 | glycan array binding signal (z-score) [14]: 1.32 | glycan array binding signal (z-score) [15]: -0.198 | glycan array binding signal (z-score) [16]: -0.074 | glycan array binding signal (z-score) [17]: -0.076 | glycan array binding signal (z-score) [18]: -0.074 | glycan array binding signal (z-score) [19]: -0.076 | glycan array binding signal (z-score) [20]: -0.072 | glycan array binding signal (z-score) [21]: -0.075 | glycan array binding signal (z-score) [22]: -0.075 | glycan array binding signal (z-score) [23]: -0.076 | glycan array binding signal (z-score) [24]: -0.076 | glycan array binding signal (z-score) [25]: -0.076 | glycan array binding signal (z-score) [26]: -0.073 | glycan array binding signal (z-score) [27]: -0.073

B2: Dectin-1 (Mus musculus), Q6QLQ4 (protein)
chain: GHNSGRNPEEKDNFLSRNKENHKPTESSLDEKVAPSKASQTTGGFSQPCLPNWIMHGKSCYLFSFSGNSWYGSKRHCSQLGAHLLKIDNSKEFEFIESQTSSHRINAFWIGLSRNQSEGPWFWEDGSAFFPNSFQVRNTAPQESLLHNCVWIHGSEVYNQICNTSSYSICEKEL
glycan array binding signal (z-score) [28]: 0.092 | glycan array binding signal (z-score) [29]: -0.064 | glycan array binding signal (z-score) [30]: -0.091 | glycan array binding signal (z-score) [31]: -0.091 | glycan array binding signal (z-score) [32]: -0.088 | glycan array binding signal (z-score) [33]: 0.102 | glycan array binding signal (z-score) [34]: -0.071 | glycan array binding signal (z-score) [35]: -0.135 | glycan array binding signal (z-score) [36]: 0.413 | glycan array binding signal (z-score) [37]: -0.113 | glycan array binding signal (z-score) [38]: 1.33 | glycan array binding signal (z-score) [39]: 5.34 | glycan array binding signal (z-score) [40]: 13.4 | glycan array binding signal (z-score) [41]: -0.135 | glycan array binding signal (z-score) [42]: -0.135 | glycan array binding signal (z-score) [43]: 0.216 | glycan array binding signal (z-score) [44]: -0.06 | glycan array binding signal (z-score) [45]: -0.078 | glycan array binding signal (z-score) [46]: -0.029 | glycan array binding signal (z-score) [47]: -0.004 | glycan array binding signal (z-score) [48]: -0.113 | glycan array binding signal (z-score) [49]: -0.091 | glycan array binding signal (z-score) [23]: -0.039 | glycan array binding signal (z-score) [50]: -0.091 | glycan array binding signal (z-score) [51]: -0.069 | glycan array binding signal (z-score) [52]: -0.054 | glycan array binding signal (z-score) [53]: -0.091 | glycan array binding signal (z-score) [54]: -0.091 | glycan array binding signal (z-score) [55]: -0.091

Reference: the supplement of paper PMC8728848
